From PubChem BioAssay
Shown are actives, neighbours in structure and some others; about 4.6% of the full set was active somewhere.
TIM10 inh = growth inhibitors of isogenic TIM10 control yeast, primary screen, counter-screen for tim10-1 yeast inhibitor project, luminescence, uHTS; inhibition, % at 10 µM; AID 463195, 2010; S. cerevisiae TIM10 strain growth, BacTiter-Glo luminescence, 24 h; 330,000 compounds, 1.4% hits;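 active = inhibition of 40% or more at the single tested concentration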;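 also: wild-type TIM10 isogenic control strain grown at permissive 25 °C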
SKKanGAS inh = S. pyogenes SKKanGAS growth inhibitors in kanamycin, primary screen, streptokinase expression inhibitor project, SKKanGAS strain, BacTiter-Glo luminescence; 6 h; inhibition, % at 7.5 µM; 300,000 compounds, 1.3% hits; AID 1662, 2009;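 active = mean replicate score, as percent of positive control median, at least 50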;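 also: strain carries kanamycin resistance gene driven by streptokinase promoter and grows in 40 µg/ml kanamycin; loss of luminescence reflects streptokinase promoter inhibition or plain growth inhibition; 0% = median of DMSO wells and 100% = positive control at its reference dose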
PfHsp90 set2 = growth inhibition of PfHsp90-expressing yeast, primary screen, antimalarial PfHsp90 inhibitor project, S. cerevisiae, BacTiter-Glo luminescence, single point, set 2; BacTiter-Glo ATP, 48 h; yeast lacking PDR1 and PDR3 efflux regulators; inhibition, % at 9.4 µM; 310,000 compounds, 0.32% hits; AID 504621, 2011;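 active = every replicate shows inhibition above about 80%, whatever the replicate mean, limit read from the data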;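 also: 0% = DMSO neutral controls and 100% = 20 µM radicicol positive controls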
tim23-1 inh = growth inhibitors of tim23-1 mutant yeast, primary screen, luminescence, uHTS; S. cerevisiae tim23-1 growth, BacTiter-Glo luminescence, 24 h; inhibition, % at 20 µM; 330,000 compounds, 1.3% hits; AID 463212, 2010;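 active = growth inhibition of the mutant yeast at or above 50%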;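 also: temperature-sensitive mutant grown at 25 °C; plate controls were DMSO-treated mutant yeast for no effect and medium wells lacking yeast for full effect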
tim10-1 inh = growth inhibitors of tim10-1 mutant yeast, primary screen, luminescence, uHTS | S. cerevisiae tim10-1 ts strain growth, BacTiter-Glo, 24 h | 330,000 compounds, 2.2% hits | inhibition, % at 20 µM;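 active = inhibition of at least 40%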;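 also: mutant grown at 25 °C; 0% = DMSO wells with yeast and 100% = wells holding no yeast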
NALP3 yeast inh = NALP3 inflammasome inhibitors in reconstituted yeast, primary screen, luminescence, uHTS; Yeast reconstituted NLRP3/ASC/caspase-1, beta-gal luminescence, 24 h; inhibition, % at 10 µM; 330,000 compounds, 0.39% hits;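 active = inhibition of 50% or more; inactive = inhibition below 50%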;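 also: plate controls were induced DMSO wells for no effect and uninduced yeast grown without galactose for full effect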
Starred values were filed as active, the others as inactive; nt = no result shown.

SMILES	TIM10 inh	SKKanGAS inh	PfHsp90 set2	tim23-1 inh	tim10-1 inh	NALP3 yeast inh
Cc1ccc(C2CN(CCC(N)=O)C(=O)CO2)cc1 (configuration not stated)	11	nt	-9	9	10	9
O=C1CC(NS(=O)(=O)c2ccccc2F)CN1c1ccc2c(c1)OCCO2 (configuration not stated)	-6	-6	nt	-1	-9	4
CCN(CC)C(=O)c1cccc(NC(=O)CC23CC4CC(CC(C4)C2)C3)c1	24	5	-27	25	2	3
COc1cccc(C(=O)Oc2ccccc2/C=C\C(=O)c2cc3ccccc3o2)c1	nt	-6	-1	nt	nt	nt
COC(=O)c1ccccc1NC(=O)C1CCCN(S(=O)(=O)c2ccc(F)cc2)C1 (configuration not stated)	10	3	0	40	27	33
CCCCNc1c(-c2cccc(-c3ccc(OC)cc3)c2)nc2cc(C)ccn12	36	nt	-8	41	5	31
CC1CC(C)C(=NNC(N)=O)C(C(O)CC2CCC(=O)NC2=O)C1 (configuration not stated)	nt	nt	114*	nt	nt	nt
CO/N=C(/C(=O)N[C@@H]1C(=O)N2C(C(=O)O)=CCS[C@H]12)c1cnc(N)s1	nt	99*	nt	nt	nt	nt
Cc1occc1C(=O)NNC(=S)NC(=O)COc1ccc(Cl)cc1Cl	1	78*	2	33	11	25
Cc1ccc(/C=N/Nc2nc3ccccc3[nH]2)s1	-17	7	-22	1	-25	20
O=c1c2c(nc3n1CCCCC3)-c1ccccc1CC21CCCC1	16	34	0	36	36	-4
Cc1cccc(C)c1Oc1nc(-c2ccccc2)ncc1S(=O)(=O)c1ccccc1	-4	51*	-20	11	-8	14
CCCN1CCN(C(=O)CS(=O)(=O)Cc2nc(-c3cccc(OC)c3)oc2C)CC1	3	9	20	25	-6	5
C(=N\c1nccs1)/c1cccnc1	-9	-2	2	20	12	5
O=C(COc1ccccc1)NNC(=S)NC(=O)c1ccc(Cl)cc1Cl	30	77*	nt	4	35	36
CCNC(=S)NNC(=O)c1ccccc1OC(F)F	2	3	9	9	7	13
Cc1cc(C)c2ccc(NN)nc2c1O	1	68*	7	12	11	14
Oc1ccccc1N=Nc1ccccc1O	nt	59*	0	nt	nt	nt
O=c1cc(O)c2c(=O)n(-c3ccccc3)c3c(c2o1)CCCCCC3	15	56*	17	25	10	11
N#C/C(=C(/O)c1ccc([N+](=O)[O-])o1)c1nc2ccccc2[nH]1	-1	72*	-2	-3	-2	19
Cc1c(Cl)ccc2c(C(=O)Nc3cc(C(C)(C)C)on3)cc(-c3ccccn3)nc12	7	62*	6	13	-11	7
C=CCn1c(SC(C)CC)nc(O)cc1=O (configuration not stated)	-3	52*	3	-13	2	2
COc1ccc2sc(-c3ccccc3OC)c(-c3ccc(O)cc3)c2c1	18	nt	107*	45	23	26
Cc1cccc(C(=O)NNC(=S)NC(=O)c2ccccc2)c1	0	96*	13	8	17	39
CS(=O)(=O)c1ccc2nc(NC(=O)c3cccc(NS(=O)(=O)c4ccc(F)c(F)c4)c3)sc2c1	-1	37	-10	6	12	19
CSc1nc2ccc(S(=O)(=O)NC3CCCCC3)cc2s1	-109	16	104*	1	-13	17
O=C(/C=C/c1ccc(F)cc1)N1CCN(c2ncccn2)CC1	-19	1	38	-1	-13	-22
O=C(NNC(=O)c1cc(-c2ccc(Cl)cc2Cl)nc2ccccc12)Nc1ccccc1	5	74*	8	21	12	19
